# Only a sample is shown.
# PLAP activator: activators of human placental alkaline phosphatase; 96,000 tested, 1.2% active; activation fold at 20 µM; AID 696; purified PLAP enzyme, luminescent substrate read-out; active compounds read high; in the data active = activation fold above about 2
# CYP2C9 inh: human CYP2C9 inhibition; CYP2C9 Supersomes, luciferin-H conversion, luminescence; AID 777; P11712; inhibition, % at 5 µM; 96,000 tested, 20% active;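 active = blocking of liver enzyme CYP2C9 beyond about 50% at 5 µM, limit read from the data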
# Target sequence (P11712 whole entry, looked up): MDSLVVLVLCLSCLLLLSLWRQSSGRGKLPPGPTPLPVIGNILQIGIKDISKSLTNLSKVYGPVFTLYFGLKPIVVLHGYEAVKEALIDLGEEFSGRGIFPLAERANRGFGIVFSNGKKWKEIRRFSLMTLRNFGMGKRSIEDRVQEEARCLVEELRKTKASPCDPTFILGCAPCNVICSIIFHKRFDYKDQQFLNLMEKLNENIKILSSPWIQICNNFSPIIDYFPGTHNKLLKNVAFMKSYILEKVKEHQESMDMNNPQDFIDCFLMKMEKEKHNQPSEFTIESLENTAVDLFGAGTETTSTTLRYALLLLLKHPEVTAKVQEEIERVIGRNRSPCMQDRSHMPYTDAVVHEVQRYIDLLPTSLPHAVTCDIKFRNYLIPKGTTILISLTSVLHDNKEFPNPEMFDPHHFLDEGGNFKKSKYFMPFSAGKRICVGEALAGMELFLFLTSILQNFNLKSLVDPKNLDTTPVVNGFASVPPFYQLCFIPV
# CYP2C19 inh: human CYP2C19 inhibition | CYP2C19 Supersomes, luciferin-H EGE luminescence, 30 min | P33261 | 96,000 tested, 21% active | AID 778 | inhibition, % at 5 µM;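 active = CYP2C19 inhibition above a set limit at 5 µM in the primary screen, cut at about 50% in these data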
# CYP2C19 act: increases human CYP2C19 enzyme activity | activation factor at 5 µM | 96,000 tested, under 10 active | P33261 | recombinant CYP2C19, luciferin-H EGE luminescence; active compounds read high; 0 = fully inhibited enzyme, 1 = untreated enzyme;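 active = activation factor of at least 2 at 5 µM in the primary screen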
# CYP2C9 activ: CYP2C9 (human) activation; recombinant CYP2C9, luciferin-H conversion, luminescence; active compounds read high; factor 1 = untreated enzyme, 0 = blocked; 96,000 tested, 1.4% active; AID 1024; activation factor at 5 µM; P11712;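 active = activation factor of 2 or more for CYP2C9 at a 5 µM dose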
# Hits are given with their value; - = inactive.
SMILES,PLAP activator,CYP2C9 inh,CYP2C19 inh,CYP2C19 act,CYP2C9 activ
CC1=C(C(=O)Nc2ccccc2)C(c2ccncc2)C(C#N)=C(SCC(=O)Nc2ccccc2)N1 (configuration not stated),-,80,84,-,-
Cc1ccc(S(=O)(=O)NC2(C(=O)O)CCCCC2)cc1,-,57,-,-,-
Cc1cc(NC(=O)CSc2nc3ccccc3s2)no1,-,-,-,-,-
Cc1ccccc1NC(=O)CSc1nnc(Cc2cccn2C)n1-c1ccc(F)cc1,-,-,-,-,-
CC1CCN(S(=O)(=O)c2ccc(C(=O)OCc3ccc4c(c3)OCO4)cc2)CC1,-,-,-,-,-
CCOC(=O)C(=Cc1ccc(OCc2ccc([N+](=O)[O-])cc2)c(OC)c1)C(=O)OCC,-,53,-,-,-
Cc1sc2nc(SCC(=O)NCCOCCO)n(C)c(=O)c2c1C,-,-,-,-,-
CC(N=c1ccccn1C(=O)Nc1cccc(C(F)(F)F)c1)c1ccco1 (configuration not stated),-,-,-,-,-
O=C(O)CSCC(=O)Nc1cc(C(F)(F)F)ccc1Cl,-,-,-,-,-
COc1ccc(C(=O)Nc2ccc(-c3ccc(C)o3)cc2)cc1S(=O)(=O)N1CCOCC1,-,-,-,-,-
CN1CCN(S(=O)(=O)c2ccc(N(C)Cc3cccs3)nc2)CC1,-,-,-,-,-
Cc1ccc(NC(=O)c2ccc(OC(=O)c3cc4ccccc4o3)cc2)cc1,-,-,-,-,-
O=C(C1CCN(S(=O)(=O)c2cccc3nsnc23)CC1)N1CCc2ccccc21,-,-,50.7,-,-
CN1C(=S)SC(C)(C)C1(C)NO (configuration not stated),-,-,-,-,-
COC(=O)c1[nH]c2ccccc2c1NC(=O)CN1CCN(Cc2ccc3c(c2)OCO3)CC1,-,-,51,-,-
C=CCn1c(Cc2csc(N)n2)nnc1SCC(=O)Nc1ccc(C(=O)OCC)cc1,-,-,-,-,-
O=C(O)CSc1nnc(C2COc3ccccc3O2)n1-c1ccccc1 (configuration not stated),-,-,-,-,-
COc1ccccc1NC(=O)CSc1nnc(C)o1,-,-,-,-,-
COc1cc(OC)c(-c2nn3c(-c4cccnc4)nnc3s2)cc1OC,-,-,-,-,-
CCn1c(=O)n(CC(=O)NC2CCCC(C)C2C)c(=O)c2ccccc21 (configuration not stated),-,-,-,-,-
O=C(Nc1cc(S(=O)(=O)N2CCCC2)ccc1Cl)C1=COCCO1,-,-,52.5,-,-
Cc1onc(-c2ccccc2)c1C(=O)N1CC(C)OC(C)C1 (configuration not stated),-,-,-,-,-
O=C(O)c1ccccc1C(=O)NNc1ccc(F)cc1,-,-,-,-,-
Cc1ccccc1N(CC(=O)NCCc1ccccc1)C(=O)c1ccc(N2CCCC2)nc1,-,95.0,56.9,-,-
O=S(=O)(NC1CC1)c1cccc(S(=O)(=O)N2CCCC2)c1,-,-,82,-,-
SMILES,PLAP activator,CYP2C9 inh,CYP2C19 inh,CYP2C19 act,CYP2C9 activ
O=C(NCc1ccco1)c1nn2c(C(F)(F)F)cc(-c3cccs3)nc2c1Cl,-,55,-,-,-
Clc1ccc(-n2nnnc2SCc2c(-c3ccccc3)nc3sccn23)cc1,-,89,-,-,-
CCCNC(=O)Nc1nccs1,-,-,-,-,-
O=C(COC(=O)Cc1ccsc1)NCC12CC3CC(CC(C3)C1)C2,-,-,59,-,-
O=S(=O)(c1ccc(Br)s1)N1CCN(c2ncccn2)CC1,-,61,-,-,-
CC(C)CNS(=O)(=O)c1ccc(CCC(=O)Nc2cc(Cl)ccc2Oc2ccccc2)cc1,-,73.1,-,-,-
CC(C)CC(=O)c1c[nH]c(C(=O)NCCCN2CCOCC2)c1,-,-,-,-,-
CCNc1nc(SC(C)C(=O)OC)nc(N2CCOCC2)n1 (configuration not stated),-,-,-,-,-
O=C(NC1CCCC1)C(c1ccccn1)N(C(=O)c1csnn1)C1CC1 (configuration not stated),-,-,-,-,-
CCCCS(=O)CC(COc1ccc(Cl)cc1)OC(=O)c1ccccc1 (configuration not stated),-,80,95,-,-
CCOC(=O)c1c(-c2ccc(C)s2)csc1NC(=O)c1ccco1,-,-,-,-,-
